Most compounds without a hit are left out; they make up all but 9.6% or so of the library.
PostGolgi ctrl: growth inhibition of yeast control strain, primary screen, counter-screen for post-Golgi transport modulator project; efflux-deficient yeast background strain, growth absorbance A615, 16 h; inhibition, % at 10 µM; 98,000 compounds, 5% hits; AID 738, 2007
PLAP activator: PLAP enzyme activators, biochemical, luminescence, HTS; Alkaline phosphatase, placental type (Homo sapiens), P05187; purified PLAP enzyme, luminescent substrate read-out; stronger effect = higher value; activation fold at 20 µM; 96,000 compounds, 1.2% hits; AID 696, 2007; in the data active = activation fold above about 2
Target sequence (P05187 whole entry, looked up): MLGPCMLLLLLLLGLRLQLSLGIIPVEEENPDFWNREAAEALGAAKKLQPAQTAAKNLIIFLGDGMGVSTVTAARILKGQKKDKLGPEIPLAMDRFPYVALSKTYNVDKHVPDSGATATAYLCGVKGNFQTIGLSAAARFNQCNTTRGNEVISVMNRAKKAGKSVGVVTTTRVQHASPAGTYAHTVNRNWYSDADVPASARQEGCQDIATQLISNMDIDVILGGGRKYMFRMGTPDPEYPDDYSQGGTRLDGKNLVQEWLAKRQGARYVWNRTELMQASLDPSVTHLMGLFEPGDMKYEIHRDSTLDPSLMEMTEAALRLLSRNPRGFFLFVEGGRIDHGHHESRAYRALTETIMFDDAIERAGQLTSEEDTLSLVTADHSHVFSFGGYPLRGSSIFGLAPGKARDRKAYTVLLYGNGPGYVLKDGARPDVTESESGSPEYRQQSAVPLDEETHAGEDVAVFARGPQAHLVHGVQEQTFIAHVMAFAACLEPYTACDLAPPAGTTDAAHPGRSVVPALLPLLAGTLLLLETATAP
PostGolgi yeast: phenotypic screen on post-Golgi transport, primary screen; post-Golgi transport phenotypic cell assay; inhibition, % at 10 µM; 98,000 compounds, 0.9% hits;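 also: yeast cells grown in 1536-well plates; yeast grown about 18 h at 30C before absorbance read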
hDAT+cocaine: changed hDAT dopamine uptake under cocaine IC80, either direction, primary screen, cocaine antagonist project, cell-based, LLC-PK1 hDAT, [14C]-dopamine uptake, MLSMR; LLC-PK1 hDAT cells, [14C]-dopamine uptake with cocaine IC80; actives deviate in either direction; B-score at 10 µM; 110,000 compounds, 1.3% hits; AID 449768, 2010;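 active = Z score or B-score, a plate-position-corrected score, falls beyond the plate's 99.7% confidence bounds, in either direction; inactive = both scores lie inside the 99.7% bounds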
Cav3 T inh: Cav3.2 calcium influx blockers – cell-based, Fluo-4 calcium fluorescence, FDSS, MLSMR library, primary screen | Voltage-dependent T-type calcium channel subunit alpha-1H (Homo sapiens), O95180 | Cav3.2-expressing cells; stronger effect = lower value | B-score at 10 µM | 100,000 compounds, 4% hits | AID 449739, 2010;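 active = single-dose well whose peak fluorescence ratio is a statistical outlier from its plate by either plate-standardised score or position-corrected B-score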
Large screens that a line does not name were inactive. Rule as the data show it, unless noted: active = inhibition above about 30%; inactive = the rest.

Cc1cc(N2C(=O)C3CCCN3C2c2cccc(Cl)c2)no1 (centres undefined)	none (no result: PLAP activator)
C=C1[C@H]2C[C@H]3[C@H]4N5C[C@]6(C)CCC[C@]47[C@H]([C@H]2O)[C@]3(C[C@]5(O)[C@H]67)[C@@H]1O	none (no result: PostGolgi ctrl, PLAP activator, PostGolgi yeast)
CCCCc1ccc2[nH]cc(CCN)c2c1	none
CC(=O)N(C)CC#CCN1CCCC(CO)C1 (centres undefined)	none (no result: PostGolgi ctrl, PLAP activator, PostGolgi yeast)
O=C(CCN1CCOCC1)NCC(=O)Nc1ccc(Br)cc1C(=O)c1ccccc1	none
Cn1c2ccccc2c2cnn(CC(=O)N3CCC4(CC3)OCCO4)c(=O)c21	none (no result: hDAT+cocaine, Cav3 T inh)
CC[C@H]1CN(C)CCc2c([nH]c3ccccc23)C(=O)C[C@@H]1/C(=C\OC)C(=O)OC	none (no result: PostGolgi ctrl, PLAP activator, PostGolgi yeast)
CCCCn1c(O)c(C(C)=NC(C)c2ccccc2)c(=O)[nH]c1=O (centres undefined)	none
CCCOC(=O)c1c(N)n(Cc2cccs2)c2nc3ccccc3nc12	PostGolgi ctrl 48
CCOC(=O)C1=C(N)OC2=C(C(=O)CCC2)C12C(=O)N1c3c(ccc(C)c32)C(C)=CC1(C)C (centres undefined)	Cav3 T inh -8.3 (no result: PLAP activator)
N#CC1=C(N)Oc2c(c(=O)oc3ccccc23)C1c1ccncc1 (centres undefined)	none
O=P(Nc1c(Cl)cccc1Cl)(c1ccccc1)c1nc2c(s1)CCCC2 (centres undefined)	none
O=C1NC(=O)[C@]2(Cc3ccccc3N3CCN(c4ccccc4)CC32)C(=O)N1c1ccccc1 (some centres undefined)	Cav3 T inh -4.5
Oc1ccc(/C=N/NP(=S)(c2ccccc2)c2ccccc2)c(O)c1O	PLAP activator 2.4
CCCNC(=O)c1c(N)n(CC2CCCO2)c2nc3ccccc3nc12 (centres undefined)	PostGolgi ctrl 32.5, hDAT+cocaine -8.94, Cav3 T inh -6.16
COc1ccc(-c2cc(=O)c3c(OC)c(OC)c(OC)cc3o2)cc1	hDAT+cocaine 4.7 (no result: PostGolgi ctrl, PLAP activator, PostGolgi yeast)
CC1=CC(=C2C(=O)NC(=S)NC2=O)C=C(C(F)(F)F)N1C	PostGolgi yeast 40
COc1ccc2c(c1)c(C(=O)CN1CCC3(CC1)OCCO3)c(C)n2Cc1ccccc1	none
COc1ccc(-n2c(SC)nc3ccccc3c2=O)cc1	none
C=CCn1c(O)c(C(CC)=NC(C)c2ccccc2)c(=O)[nH]c1=O (centres undefined)	PostGolgi ctrl 39.7
CCOC(=O)C(O)(c1ccc(N(CC)C(=O)OC)cc1)C(F)(F)F (centres undefined)	none
COc1cc2[nH]c(=O)n(-c3ccccc3)c(=O)c2cc1OC	PostGolgi yeast 31.2
CCC(=NCCCn1ccnc1)c1c(O)n(Cc2ccccc2)c(=O)[nH]c1=O	PLAP activator 2.1
S=C1NCCN1	none (no result: PostGolgi ctrl, PLAP activator, PostGolgi yeast, Cav3 T inh)
CCCCC/C(=N\O)c1c[nH]c2ccccc12	Cav3 T inh -4.6
CCCCn1c(O)c(C(C)=NCCc2ccccc2)c(=O)[nH]c1=O	PostGolgi ctrl 31.3
COC1CC(OC2CCC3(C)C(CCC4C3CCC3(C)C(C5=CC(=O)OC5)C(OC(C)=O)CC43O)C2)OC(C)C1OC1OC(COC2OC(CO)C(O)C(O)C2O)C(O)C(O)C1O (centres undefined)	hDAT+cocaine -8.9 (no result: PostGolgi ctrl, PLAP activator, PostGolgi yeast)
CCCCCc1nc2ccccc2c(=O)n1-c1ccc(Cl)cc1[N+](=O)[O-]	none
Nc1c(C(=O)NCCCc2ccccc2)c2nc3ccccc3nc2n1Cc1cccs1	none
Cc1ccc(-n2nc(C)c3c2NC(=O)CSC3c2ccc3c(c2)OCO3)cc1 (centres undefined)	Cav3 T inh -8.38
Cc1nn(C)c(C)c1P(=S)(c1c(C)nn(C)c1C)N(C)C	PostGolgi ctrl 40
O=c1[nH]c(=O)n(CCC2=CCCCC2)c(O)c1C=NCc1cccnc1	none (no result: hDAT+cocaine, Cav3 T inh)
CCCCn1c(N)c(C(=O)OCC2CCCO2)c2nc3ccccc3nc21 (centres undefined)	none
CCCCn1c(O)c(C(CC)=NC(C)c2ccccc2)c(=O)[nH]c1=O (centres undefined)	PostGolgi ctrl 52.0 (no result: hDAT+cocaine)
CCN(CC)c1ccc(N=Cc2c(O)n(Cc3ccccc3)c(=O)[nH]c2=O)cc1	Cav3 T inh -4.3
CCCC1(CCC)C(=O)NC(=NCc2ccccc2)NC1=O	hDAT+cocaine -7.4 (no result: Cav3 T inh)
O=C(Cn1ncc2c3ccccc3n(Cc3cccc(Cl)c3)c2c1=O)N1CCC2(CC1)OCCO2	hDAT+cocaine 5.98, Cav3 T inh -10.7
CCn1nc(-c2cccs2)nc2c(=O)n(C)c(=O)nc1-2	PostGolgi ctrl 100, PostGolgi yeast 105 (no result: hDAT+cocaine, Cav3 T inh)
CC(c1ccccc1F)n1cc(C(=O)Nc2ccc3nc[nH]c3c2)nn1 (centres undefined)	PostGolgi ctrl 30.4
COCCCNC(=O)c1c(NC(=O)c2ccccc2)n(Cc2ccccc2)c2nc3ccccc3nc12	Cav3 T inh -5.69 (no result: PostGolgi ctrl, PLAP activator, PostGolgi yeast)
Cc1cccc(C)c1NC(=O)CN(C)CC(=O)Nc1ccc(C#N)c(Cl)c1	none
O=C(c1cccn2c(=O)c3ccc(Cl)cc3nc12)N1CCC2(CC1)OCCO2	none (no result: hDAT+cocaine, Cav3 T inh)
O=C(c1ccccc1F)c1cn(Cc2ccccc2)c2ccccc12	Cav3 T inh -3.55
Cc1ccc(NC(=O)CN2C(=O)CN=C(c3ccccc3)c3cc(Cl)ccc32)cc1	PostGolgi ctrl 45.9, Cav3 T inh -6.68
CCOC(=O)N(CC)c1ccc(C(O)(C(=O)OCC)C(F)(F)F)cc1 (centres undefined)	none
CCCC(C)C1(CC)C(=O)NC(=Nc2ccccc2)NC1=O (centres undefined)	none (no result: PostGolgi ctrl, PLAP activator, PostGolgi yeast)
COC(=O)C1=CO[C@@H](C)[C@@H]2CN(CCc3c[nH]c4ccccc34)CC[C@H]12	none (no result: PostGolgi ctrl, PLAP activator, PostGolgi yeast)
CCC(C)C1N=C(c2ccccc2)c2cc(Cl)ccc2N(CC(=O)NCc2ccco2)C1=O (centres undefined)	none
CCCCOCCCn1c(N)c(C(=O)OCCOC)c2nc3ccccc3nc21	hDAT+cocaine 1.18
Cn1cc(C(=O)N2CCC3(CC2)OCCO3)c2c3ccccc3n(C)c2c1=O	none
Cc1ccccc1-n1c(C)nc2sccc2c1=O	none
COC(=O)C1=C(c2ccc(S(C)(=O)=O)cc2)C[C@@H]2CC[C@H]1N2C(=O)NCC1CC1	none (no result: PostGolgi ctrl, PLAP activator, PostGolgi yeast)
CCN(c1ccc(C(O)(C(=O)OC)C(F)(F)F)cc1)S(=O)(=O)c1ccccc1 (centres undefined)	Cav3 T inh -2.9
O=C(C1CC(=O)N(c2ccc(F)c(Cl)c2)C1)N1CCC2(CC1)OCCO2 (centres undefined)	none
O=C(Nc1ccc(Cl)cc1)Nc1nccs1	none
CC(C)C(=O)c1cn(Cc2ccccc2C#N)c2ccccc12	Cav3 T inh -5.6
O=C(CN1CCCCC1)NCC(=O)Nc1ccc(Br)cc1C(=O)c1ccccc1	none
CCOC(=O)CCCCCNC(=O)c1c(O)[nH]c(=O)[nH]c1=O	none (no result: PostGolgi ctrl, PLAP activator, PostGolgi yeast)
CCCCCCCSc1cc(OC)c(CCNC)cc1OC	PostGolgi ctrl 49

Screens from PubChem.
